Screening results deposited in PubChem BioAssay by National Center for Advancing Translational Sciences (NCATS).
Cruzain inh noDet – inhibitors of Trypanosoma cruzi cruzain without detergent. purified cruzain, Z-FR-AMC fluorescence, no detergent. Potency, µM, for inactives: max response, negative = inhibition, hits mostly inhibitors. actives 2.3% (n = 200,000);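 also: plate controls were enzyme without inhibitor for no effect and buffer without enzyme for full effect; nearly all actives have a fitted effect of over 40% in size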
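Purified cruzain at 1.5 nM, pre-incubated 15 min with compound at room temperature in 100 mM sodium acetate pH 5.5, 5 mM DTT, 0.00005% Triton X-100. Reaction started with 2 uM Z-FR-AMC; AMC fluorescence increase over 60 s gives rate.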
Cruzain inh Det – inhibitors of Trypanosoma cruzi cruzain with detergent. purified cruzain, Z-FR-AMC fluorescence, 0.01% Triton. Potency, µM, without a hit: max response, negative = inhibition, most hits filed as inhibitors. AID 1478. P25779. actives 0.43% (n = 200,000);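 also: plate controls were neutral wells for no effect and buffer without enzyme for full effect; nearly all actives have a fitted effect of over 40% in size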
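Sodium acetate buffer (100 mM, pH 5.5) containing 5 mM DTT and 0.01% Triton X-100 hosted 1.5 nM cruzain and test compound for 15 min at room temperature. Cleavage of 2 uM Z-FR-AMC was then tracked by fluorescence.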
Giardia FBPA inh – inhibitors of Giardia lamblia fructose-1,6-bisphosphate aldolase; A8B2U2; purified Giardia FBPA; actives 0.71% (n = 290,000); AID 2451; Potency, µM (doses to about 59.6 µM), without a hit: at the highest dose activity, negative = inhibition, most hits filed as inhibitors; also: nearly all actives have a fitted effect of over 55% in size
Target sequence (A8B2U2 whole entry, looked up): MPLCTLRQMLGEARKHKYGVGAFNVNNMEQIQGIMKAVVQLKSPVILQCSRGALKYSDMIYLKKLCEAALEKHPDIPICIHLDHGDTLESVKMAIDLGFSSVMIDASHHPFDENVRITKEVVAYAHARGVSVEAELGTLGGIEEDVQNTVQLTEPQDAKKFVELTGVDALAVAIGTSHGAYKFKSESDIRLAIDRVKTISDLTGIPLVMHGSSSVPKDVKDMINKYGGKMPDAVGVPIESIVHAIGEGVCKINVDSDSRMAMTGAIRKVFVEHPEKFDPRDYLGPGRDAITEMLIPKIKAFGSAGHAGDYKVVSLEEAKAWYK
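40 nM FBPA preincubated 10 min at RT with compound (up to 57.5 uM final), then substrate plus GAPDH/TPI/NAD/arsenate coupling and diaphorase/resazurin added. Fluorescence read after 20 min at RT, 525/598 nm.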
* marks the source's active call; other numbers are inactive results; ? = inconclusive; / = not tested or not shown; [ ] = remark or other dose. Many of the other results were omitted from the sample, so hits are more common in it than they were. Calls follow the shape of the dose curve; as a rule, active = well fitted curve in the direction sought with a large enough effect; inconclusive = small, poorly fitted or top-dose-only effect, or another doubt; inactive = no such curve, though single readings can be large; an effect the other way counts as inactive or inconclusive. Unless noted, % is scaled to controls: 0 for no effect and ±100 for the full control effect; potency is read from the fitted curve at half-maximal effect.

SMILES	Cruzain inh noDet	Cruzain inh Det	Giardia FBPA inh
COc1ccc(C(=O)Nc2cc(C(C)C)c(O)c(S(=O)(=O)c3ccc(OC)cc3)c2C)cc1	25µM*	-1%	/
CCCCNC(=S)N(C)/N=C/c1sc(N2CCCCC2)nc1-c1cccs1	-28%	-3%	-5%
COc1ccc(-c2ccc3c(N)c(C(=O)NCc4ccc(C)cc4)sc3n2)cc1	16µM*	13µM*	/
Cc1cc(/C=N/NC(=O)c2ccncc2)c(C)n1-c1ccccc1	2%	-2%	-17%
Cc1cc(C)cc(N(CC(=O)Nc2c(C)cc(C)cc2C)S(=O)(=O)c2c(C)nn(C)c2C)c1	?	-4%	/
CCCn1c(O)c(/C=C2\C=NN=C2c2ccccc2)sc1=S	5%	-7%	-2%
CCCOc1ccc(/C=N/NC(=S)Nc2ccccc2[N+](=O)[O-])c(O)c1	4µM*	-5%	23%
NC1=NC2(CCCCC2)N=C(Nc2ccc(Br)cc2)N1	20µM*	28µM*	5%
COc1ccc2oc(=O)c(-c3csc(Nc4cccc(O)c4)n3)cc2c1	25µM*	-12%	-2%
CCN(CC)C(=O)CSc1nc(-c2ccccc2)cc(-c2ccc(OC)cc2)c1C#N	-13%	-3%	/
COc1cccc(Cn2c(=O)n(Cc3ccco3)c(=O)c3oc4ccccc4c32)c1	-1%	-2%	/
CCn1c(=O)cc(SCC(=O)NCc2ccc(F)cc2Cl)c2ccccc21	-4%	4%	/
COc1ccccc1NC(=O)c1ccc(CN2C(=O)C(C)=C(c3ccc(C)c(C)c3)S2(=O)=O)cc1	32µM*	-4%	/
COc1ccc(NS(=O)(=O)c2ccc3[nH]c4c(c3c2)CCCCC4)cc1	?	-11%	/
CCOC(=O)NNc1ccc2nonc2c1[N+](=O)[O-]	/	/	7.1µM*
C=CCNc1oc(/C=C/c2ccccc2)nc1C#N	?	32µM*	-6%
Cc1cc(C)cc(OCC(=O)Nc2ccc3c(c2)C(=O)c2ccccc2C3=O)c1	25µM*	-1%	-19%
COc1ccc(C2C(C(=O)Nc3ccc(C)cc3C)=C(C)Nc3nc(SC)nn32)cc1OC (stereo not drawn)	-4%	0%	/
COc1ccc(NS(=O)(=O)c2ccc(NC(=S)NC(=O)/C=C/c3ccccc3)cc2)nn1	32µM*	-13%	-5%
Cc1ccccc1NC(=S)Nc1cccc2cnccc12	/	/	2µM*
O=C(CCNC(=O)c1ccccc1)Oc1ccc([N+](=O)[O-])cc1	25µM*	-22%	-8%
CC1CN(C(=O)N2CCC(C(=O)NCc3ccccc3F)CC2)c2cc(Cl)ccc2O1 (stereo not drawn)	13%	-1%	/
CCOc1cc(CNc2ccc(O)cc2)cc(Br)c1OCc1ccccc1F	-5%	-12%	?
Nc1c(C(=O)c2ccc3c(c2)OCO3)sc(Nc2ccccc2F)c1S(=O)(=O)c1ccccc1	?	-4%	/
O=C(O)COc1ccccc1/C=N/NC(=O)C(O)c1ccccc1 (stereo not drawn)	/	/	-8%
SMILES	Cruzain inh noDet	Cruzain inh Det	Giardia FBPA inh
NC(N)=N/N=C(\c1ccc(Cl)cc1)C1CC1	-6%	2%	/
Cc1cc(C)c(-c2cc([C@H](C)O/N=C\[C@@H](C)[C@H](OCc3ccccc3)C(C)C)on2)c(C)c1	/	/	1%[12.9 µM]
C=CCn1c(O)c(N=NC(=S)Nc2ccc(OC)c(Cl)c2)c2ccccc21	10µM*	-3%	-7%
O=C(NNC(=O)C12CC3CC(CC(C3)C1)C2)c1cnccn1	-13%	1%	5%
COc1ccc(C(=O)Oc2ccc[nH]c2=O)cc1	/	/	-3%
Cc1ccc(S(=O)(=O)/C(=C/Cl)NC(=O)c2ccccc2)cc1	25µM*	22µM*	-6%
COc1cc(NC(=O)c2cccs2)c(C(=O)OCC(=O)NC(=O)NC(C)(C)C)cc1OC	?	-14%	-5%
O=C1NCCCC2c3c(cc(Br)c(O)c3Br)OC12N1CCOCC1 (stereo not drawn)	-1%	-1%	-5%
Cc1ccc(N=Cc2cccc(O)c2O)c(C)c1	-8%	5%	?
CCc1ccc2oc(-c3ccc(C)c(NC(=O)c4ccc(C#N)cc4F)c3)nc2c1	-8%	0%	/
